# Laboratory results published in PubChem BioAssay (NCATS).
# Results filed as inconclusive are left out. Unmarked numbers belong to inactive results. The source made the active and inactive calls. Calls come from the whole dose curve; as a rule, active = well fitted inhibition curve with a large enough effect; inconclusive = small, poorly fitted or top-dose-only effect; inactive = flat fitted curve, though single readings scatter.
# Experiment: P-glycoprotein substrates identified in KB-8-5-11 adenocarcinoma cell line, qHTS therapeutic library screen (AID 1346987); note: nearly all actives have a fitted effect of over 65% in size
# Details: KB-8-5-11 (P-gp overexpressing) viability, CellTiter-Glo, 72 h; series mostly up to 44.5 µM; activity change, negative = cytotoxicity: at the top concentration
# Summary of the method: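 Steps: plate 500 KB-8-5-11 cells/well in DMEM + 10% FCS (colchicine removed); pin compounds in dose-response; incubate 72 h, 37 degree C, 5% CO2; add CellTiter-Glo, 5 min; read luminescence.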
# % is set by controls: 0 for no effect and ±100 for the full control effect.
SMILES,"activity change, negative = cytotoxicity",outcome
C=C1CC[C@@H]2[C@@](C)(CO[C@@H]3O[C@H](CO)[C@@H](O)[C@H](O)[C@H]3O)[C@H](O)CC[C@@]2(C)[C@@H]1CC/C(C)=C/CO[C@@H]1O[C@H](CO)[C@@H](O)[C@H](O)[C@H]1O,-3.82% [at 17.3 µM],–
COC(=O)Cn1nc(-c2cccc(OC)c2)c2ccccc21,–,inactive
C=C1CCC[C@]2(C)CC[C@@](O)(C(=C)C(=O)O)C[C@@H]12,-12.1%,–
COc1ccc(NC(=O)c2ccc(-c3ccc(C(N)=O)cc3C)cc2)cc1N1CCN(C)CC1,–,inactive
COC(=O)C1(O)C(OC(C)=O)CCC2C3(CC(c4ccoc4)OC3=O)C(C)=CCC21C(=O)OC (configuration not stated),–,inactive [at 17.3 µM]
C/C(CO)=C1/CCC23COC(C2)C(O)(C(=O)O)CCC13 (configuration not stated),7.41%,–
CC(C)(OC1OC(CO)C(O)C(O)C1O)C1CCC(O)(CO)C2CC(=O)C(C)(O)C2C1 (configuration not stated),–,inactive [at 17.3 µM]
Cc1cc(-n2c(=O)[nH]c(=O)n(C)c2=O)ccc1Oc1ccc(SC(F)(F)F)cc1,–,inactive
COc1cc(/C=C/C(=O)O)ccc1O[C@@H]1O[C@H](CO)[C@@H](O)[C@H](O)[C@H]1O[C@@H]1OC[C@](O)(CO)[C@H]1O,2.65% [at 17.3 µM],–
CC(C)(O)[C@@H]1CC[C@]2(CO)[C@@H](O)CC[C@](C)(O)[C@H]2[C@@H]1O[C@@H]1O[C@H](CO)[C@@H](O)[C@H](O)[C@H]1O,2.4% [at 17.3 µM],–
CC(=O)OC1(C)CC(O)C2(O)C=COC(OC3OC(CO)C(O)C(O)C3O)C12 (configuration not stated),–,inactive [at 17.3 µM]
CC(NC(=O)c1ccccc1N)C(=O)O (configuration not stated),5.71%,–
COC(=O)C(CC1(OC(=O)C(C)C)c2ccccc2N2C(=O)C(C)(C)N(O)C21)n1cnc2ccccc2c1=O (configuration not stated),-6.25% [at 17.3 µM],–
Fc1ccccc1-c1nc2ccn(Cc3ccc(-c4ccc(C(F)(F)F)cc4C(F)(F)F)nn3)cc-2n1,4.25%,–
CC1=C[C@@H]2[C@H]3[C@@H]4O[C@@](C)(CC[C@H]4O)[C@H]3CC(=O)[C@]23C(=O)N[C@@H](CC(C)C)[C@@H]3[C@@H]1C,–,inactive
O=C(/C=C/c1ccc(O)c(O)c1)OC[C@H]1O[C@@H](OC2CCCCC2O)[C@H](O)[C@@H](O)[C@@H]1O (some centres not stated),–,inactive [at 17.3 µM]

SMILES,"activity change, negative = cytotoxicity",outcome
CC(C)C(NC(=O)c1ccc(O)cc1)C(=O)N1CCCC1C(=O)Nc1c(O)cccc1C(=O)O (configuration not stated),–,inactive [at 17.3 µM]
CCCN1CCC[C@@H](c2cccc(S(C)(=O)=O)c2)C1,-5.3%,–
C[C@@H]1CC[C@]2(C(=O)O[C@@H]3O[C@H](CO[C@@H]4O[C@H](CO)[C@@H](O)[C@H](O)[C@H]4O)[C@@H](O)[C@H](O)[C@H]3O)CC[C@]3(C)C(=CCC4[C@@]5(C)CC[C@H](O)[C@](C)(C(=O)O)C5CC[C@]43C)[C@@H]2[C@]1(C)O (some centres not stated),–,inactive [at 9.29 µM]
NC(=O)[C@@H]1CC[C@H](c2ccc(OCc3ccccc3F)cc2)N1,-13.2%,–
COc1ccc(N2CCN(CCCNC(=O)Cn3c(=O)c4cccn4c4c(C)ccnc43)CC2)cc1,-13.1%,–
CCCCOc1nc(N)c2c(n1)N(Cc1cccc(CN3CCCC3)c1)CC(=O)N2,6.11%,–
C/C1=C\CC[C@]2(C)O[C@H]2C(=O)c2c(C)coc2C1,-3.61%,–
COc1cc([C@@H](O[C@@H]2O[C@H](CO)[C@@H](O)[C@H](O)[C@H]2O)[C@@H]2CO[C@H](c3ccc(O)c(OC)c3)[C@H]2CO)ccc1O,5.88% [at 17.3 µM],–
C[C@H]1[C@H](C)C[C@@H](C(=O)O)C2CC[C@]3(C)C(=CC[C@@H]4[C@@]5(C)CC[C@H](O)C(C)(C)[C@@H]5CC[C@]43C)[C@@H]21 (some centres not stated),-20.3%,–
CC1=CC23[C@H](C=C(C(=O)O)[C@@H]2COC(=O)[C@]3(O)CO)[C@@H]1C (some centres not stated),2.83%,–
CC1C2=CC(=O)OC2(O)CC2C1C(O)CC1C(C)(CO)CCCC21C (configuration not stated),4.39%,–
COC(=O)[C@@H](NC(=O)[C@H](CC(C)C)NC(=O)N(Cc1ccccc1)C[C@@H](O)[C@H](Cc1ccccc1)NC(=O)OC(C)(C)C)C(C)C,-2.72% [at 9.29 µM],–
C=C1CCc2occ(C)c2[C@H]2[C@H]1[C@@]13O[C@@]1(C[C@@H](C)[C@H]3OC(C)=O)[C@H]1O[C@@]21C,9.76%,–
COc1c(O[C@@H]2O[C@H](CO)[C@@H](O)[C@H](O)[C@H]2O)c(CCC(=O)O)cc2ccoc12,–,inactive
COC1OC(O)C2(CCC3(O2)C(C)CC2OC(=O)C4(C)CCCC3(C)C24)C1O (configuration not stated),–,inactive
COc1cc(O)cc(C)c1C(=O)O[C@H]1[C@@H](O)[C@@H](n2ccc(=O)[nH]c2=O)O[C@@H]1CO,–,inactive [at 17.3 µM]
